{
  "source": "PubChem BioAssay AID651789",
  "about": "(National Center for Advancing Translational Sciences (NCATS), 2012)",
  "note": "Inconclusive results are not listed. A number with no mark means an inactive call. Activity calls are given as the source filed them. Calls come from the whole dose curve; as a rule, active = well fitted inhibition curve with a large enough effect; inconclusive = small, poorly fitted or top-dose-only effect; inactive = no such curve, though single readings can be large or run the other way. Potency is the fitted concentration of half-maximal effect.",
  "data": [
    {"test": "Acumen qHTS Assay for Inhibitors of the mTORC1 Signaling Pathway in WT MEF Cells: Hit Validation; note: nearly all actives have a fitted effect of over 60% in size;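 for activity change, negative = inhibition: percent of cells above a cutoff set by 7.5 nM rapamycin treated wells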", "details": "Acumen imaging; series mostly up to 37.3 µM; activity change, negative = inhibition: at the top concentration", "source_text": "The mammalian target of rapamycin (mTOR) is an intracellular serine/threonine kinase Aberrant regulation of mTOR signaling plays a causative role in a number of human diseases, including cancer, benign tumors such as lymphangioleiomyomatosis (LAM) and Tuberous Sclerosis Complex (TSC), and metabolic diseases such as diabetes and obesity. This project aims to identify inhibitors of ribosomal protein S6 (rpS6) phosphorylation. The phosphorylation of rpS6 is a key event downstream of mTOR activation. The assay uses a phospho-specific antibody of phospho-rpS6 to detect inhibitors of mTOR activation. Mutations in the Tsc1 and Tsc2 genes are the underlying genetic lesions responsible for TSC, causing constitutive activation of the mTORC1 pathway and leading to profound effects on cell metabolism. Aberrant metabolism in cancer has recently received significant attention as a target to develop therapeutic agents in the treatment of cancer.1 As Tsc2-/- cells have lost the ability to respond to energy and growth factor deprivation, these cells are unable to properly down regulate cellular biosynthetic processes in response to metabolic stress, and are thus extremely sensitive to glucose deprivation-induced death.2 A central goal of this project is to explore the unique cell survival and metabolic properties of cells with Tsc1 or Tsc2 by screening for compounds that selectively target the Tsc2-/- MEFs by screening both Tsc2-/- and WT MEF cell lines. We hope to better understand these aspects of TSC physiology in order to exploit them for therapeutic benefit.\nNIH Molecular Libraries Probe Production Centers Network [MLPCN]\nNIH Chemical Genomics Center [NCGC]\nAssay Submitter (PI): Blenis, John; Harvard University\nFor quantitative high throughput analysis of mTORC1 signaling, we developed a cell-based assay for immuno-fluorescence based detection of rpS6 phosphorylation on the Acumen Explorer that will be used a platform for the primary small molecule screen. Mouse embryonic fibroblasts (MEFs) are cultured in 1536-well plates using DMEM + 10% FBS. Twenty-four hrs after plating, test compounds (solubilized in DMSO) are delivered and incubated with the cells for 24 hrs at 37 degree Celsius. Following the incubation, media with compound is aspirated and the cells are fixed in 4% paraformaldehyde (PFA) containing PBS + 0.2% TX-100. Next, PFA is aspirated, cells are washed two times with PBS plus 0.2% TX-100 and the cells are blocked for 1 hr at room temperature (blocking buffer: LiCOR Blocking Buffer plus 0.2% TX-100). This is followed by aspiration and staining with Alexa-488 conjugated-phospho-rpS6 Ser235/236 antibody for 2 hours at room temperature (Cell Signaling Technology # 4803, 1:50 dilution in blocking buffer). Cells are washed two times with PBS plus 0.2% TX-100, and stained with 10 uM propidium iodide (PI) for 20-25 minutes for cell number measurement (1:500 dilution of Hoescht staining is also added for IN Cell imaging). The plates are scanned on the Acumen Explorer laser scanning instrument (TTP Labtech) using the 488nm laser for simultaneous excitation of the Alexa-488 and PI. […] Fluorescence emission from the PI stain is selected using a 575-640 nm band pass filter. The normalized phospho-S6 staining is calculated as the ratio of the integrated Alexa 488 intensity divided by the integrated PI intensity for the single concentration rapamycin control (7.5 nM) and DMSO columns. […] Inhibition of the pathway is defined based on the normalized phospho-S6 intensity in rapamycin treated cells. Active cells are defined as those with a normalized phospho-S6 staining above this threshold, and each treatment is reported as the % positive cells in the well, where thresholds are defined by selecting wells with the highest and lowest signal and differentiating between the % non-active and % active populations. In addition to the pathway specific phospho-S6 endpoint, the number of PI stained cells from the Acumen is recorded as a measure of cell viability. […]", "units": {"activity change, negative = inhibition": "%"}, "values": [
      {"smiles": "Cc1ccccc1-c1nc(CN2C(=O)CN=C(c3ccccc3)c3ccccc32)c(C)o1", "activity change, negative = inhibition": -21.4},
      {"smiles": "CN[C@@H]1C[C@@]2(C)O[C@@H]([C@@H]1OC)n1c3ccccc3c3c4c(c5c6ccccc6n2c5c31)C(=O)NC4", "Potency": "0.0325 µM (active)"},
      {"smiles": "O=C(Nc1ccon1)c1cccn(Cc2cccc(Cl)c2)c1=O", "activity change, negative = inhibition": 3.6},
      {"smiles": "CCOc1ccc(NC(=O)CSc2oc(-c3ccccc3)nc2S(=O)(=O)c2ccc(Cl)cc2)cc1", "Potency": "3.69 µM (active)"},
      {"smiles": "CCOc1ccc(CN(CCc2ccc3c(c2)OCO3)Cc2ccc(C)cc2)cc1", "activity change, negative = inhibition": -17.6},
      {"smiles": "CCN(CC)CCSc1nc2ccccc2c(=O)n1-c1ccc(Cl)cc1", "activity change, negative = inhibition": 0.87},
      {"smiles": "Cc1ccccc1-n1c(/C=C/c2ccccc2F)nc2ccccc2c1=O", "activity change, negative = inhibition": 14.5},
      {"smiles": "CCN(CC)C(=O)c1ccc(NC(=O)CCn2nc(-c3ccc(C)cc3)c3ccccc3c2=O)cc1", "activity change, negative = inhibition": 33.8},
      {"smiles": "Cc1ccc(-n2c(/C=C/c3ccc(Br)s3)nc3ccccc3c2=O)cc1C", "activity change, negative = inhibition": -27.4},
      {"smiles": "Cc1cccc(CN2CCc3nc(N4CCN(c5ccccn5)CC4)ncc3C2)c1", "activity change, negative = inhibition": 21.3},
      {"smiles": "Cc1ccccc1-n1c(/C=C/c2c(C)[nH]c3ccccc23)nc2ccccc2c1=O", "Potency": "1.85 µM (active)"},
      {"smiles": "CCCOC(=O)c1c(C)oc2c1cc(NS(=O)(=O)c1ccc(OCC)cc1)c1ccccc12", "Potency": "0.656 µM (active)"},
      {"smiles": "CCOc1ccc(N(C(C)C(=O)Nc2cc(Cl)ccc2OC)S(C)(=O)=O)cc1", "note": "(stereo not drawn)", "Potency": "3.69 µM (active)"}
    ]}
  ]
}
